Assay outcomes deposited in PubChem BioAssay by National Center for Advancing Translational Sciences (NCATS).
Rows were chosen to be rich in hits. Some 2.8% of all compounds tested hit in one or more screens of this group.
ATXN2 expr inh – inhibitors of ATXN2 expression; Potency, µM (highest dose often 57 µM), for the others: at the top dose activity change, negative = inhibition, usual class: inhibitors; AID 1745845; HEK-293 ATXN2-luciferase reporter, luminescence, 24 h; 360,000 tested, 0.72% active; further: potency means the concentration at half of the fitted maximal effect; on the % scale 0 is the no-effect control and ±100 the full control effect; nearly all actives have a fitted effect of over 55% in size
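qHTS (up to 57 uM final) was run with 24 h compound exposure of reporter cells at 37 °C. Each well was multiplexed: SteadyGlo luminescence measured ATXN2-luciferase expression after a fluorogenic Gly-Phe-AFC viability readout (25 uM final).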
CtBP-E1A blk – blocks the CtBP interaction with E1A. AlphaScreen GST-E1A/His-CtBP binding, 1536-well; active compounds read low. activity change, % (no concentration beside the values). 340,000 tested, 0.49% active. AID 651724; in the data active means activity change below about -65%; inconclusive means mostly about -30% to -63%; further: on the % scale 0 is the no-effect control and ±100 the full control effect
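Protein mix (5X: 125 nM each GST-E1A, His-CtBP) was incubated with pinned compound 2 h at 37 deg C in dark, in 50 mM Tris pH 8.0 buffer with 300 mM NaCl. Glutathione donor and nickel acceptor beads followed; AlphaScreen signal read after 1 h.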
ATXN viability – viability counter-screen for ATXN expression inhibitors. S2 cells (HEK-293 line with an ATXN2-luciferase reporter) viability, CellTiter-Fluor protease fluorescence, 24 h. Potency, µM (titrated, usually from 56.7 µM), actives largely listed as cytotoxic. 400,000 tested, 0.49% active. AID 651635; further: potency means the concentration at half of the fitted maximal effect; nearly all actives have a fitted effect of over 40% in size
TGFb SMAD3 inh – TGF-b pathway inhibition | Potency, µM (titrated, usually from 46.1 µM), for the others: top-dose activity, negative = inhibition, most hits filed as inhibitors | HepG2 CAGA-GFP TGF-b/SMAD3 reporter, GFP fluorescence, 18 h; TGF-beta stimulated, 500 pg/mL final | 410,000 tested, 1.2% active; further: potency means the concentration at half of the fitted maximal effect; on the % scale 0 is the no-effect control and ±100 the full control effect; nearly all actives have a fitted effect of over 65% in size
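Using HEPG2 CAGA-GFP reporter cells at 1000 cells/well, we pinned test compounds, stimulated with recombinant TGF-beta (500 pg/mL final) and measured total well GFP after 18 h.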
HepG2 viability – counter-screen for TGF-b inhibitors: cytotoxicity in HepG2 cells; HepG2 CAGA-GFP viability, ATP luminescence, 18 h; Potency, µM (series often up to 46.1 µM), inactives show at the top dose activity change, negative = cytotoxicity, most hits filed as cytotoxic; 410,000 tested, 0.76% active; AID 588856; further: potency means the concentration at half of the fitted maximal effect
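HepG2 CAGA-GFP cells (1000/well, DMEM with 1% FBS) received compound, then TGF-beta at 500 pg/mL final, and were incubated 18 hours at 37 degrees C. Viability was read by CellTiter-Glo luminescence. Media-only wells were set as complete cell-killing and DMSO as no toxicity.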
Six1-Eya2 inh – inhibitors of human Six1/Eya2 interaction | Q15475+O00167 | AlphaScreen GST-Six1/His-Eya2 binding, biochemical; active compounds read low | activity change, % (concentration not given with the values) | 360,000 tested, 0.56% active | AID 651725; in the data active means activity change below about -65%; inconclusive means mostly about -30% to -63%; further: on the % scale 0 is the no-effect control and ±100 the full control effect
Target sequence (O00167 whole entry, looked up): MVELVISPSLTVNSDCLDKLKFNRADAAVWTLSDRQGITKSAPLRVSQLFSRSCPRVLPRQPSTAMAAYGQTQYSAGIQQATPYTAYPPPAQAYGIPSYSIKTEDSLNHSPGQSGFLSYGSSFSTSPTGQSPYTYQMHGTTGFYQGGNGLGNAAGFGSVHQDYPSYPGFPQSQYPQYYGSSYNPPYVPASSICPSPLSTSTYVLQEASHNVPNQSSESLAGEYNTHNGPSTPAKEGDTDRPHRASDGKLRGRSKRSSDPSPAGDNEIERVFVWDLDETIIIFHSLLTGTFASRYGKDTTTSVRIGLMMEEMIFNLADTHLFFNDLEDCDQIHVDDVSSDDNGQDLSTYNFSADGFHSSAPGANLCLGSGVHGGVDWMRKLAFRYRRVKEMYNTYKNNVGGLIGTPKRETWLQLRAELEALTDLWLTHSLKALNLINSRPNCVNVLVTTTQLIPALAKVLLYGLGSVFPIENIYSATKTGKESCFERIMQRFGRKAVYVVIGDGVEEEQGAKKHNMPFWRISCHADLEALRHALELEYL
Target sequence (Q15475 whole entry, looked up): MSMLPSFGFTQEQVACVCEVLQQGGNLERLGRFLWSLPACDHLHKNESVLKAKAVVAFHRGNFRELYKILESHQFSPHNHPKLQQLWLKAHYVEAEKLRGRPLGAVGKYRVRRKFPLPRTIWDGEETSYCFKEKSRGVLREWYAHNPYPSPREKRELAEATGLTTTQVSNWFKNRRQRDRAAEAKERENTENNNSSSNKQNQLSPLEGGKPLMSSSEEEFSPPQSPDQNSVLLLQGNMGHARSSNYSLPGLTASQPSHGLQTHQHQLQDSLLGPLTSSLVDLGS
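Six1/Eya2 binding was read as AlphaScreen signal after compounds were pinned into GST-Six1 plus His-tagged Eya2 (5X stock 250/500 nM) in pH 8.0 Tris/NaCl/TCEP buffer, beads added, then incubated 1 h, 37 C, dark.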
The depositor's hits bear a star; i = inactive; u = inconclusive; x = no result given; [ ] = dose if it differs, or a comment. Unless noted, the call rests on the fitted dose curve; in most records, active means well fitted curve in the direction sought with a large enough effect; inconclusive means small, poorly fitted or top-dose-only effect, or another doubt; inactive means no such curve, though single readings can be large; an effect the other way counts as inactive or inconclusive.

SMILES | ATXN2 expr inh | CtBP-E1A blk | ATXN viability | TGFb SMAD3 inh | HepG2 viability | Six1-Eya2 inh
CN(O)/C=c1/ccc2c(n1)C(=O)C=CC=2 | -23% | -96* | i | u | -11% | -93*
O=C(CCNc1ccc(F)cc1)c1cccc([N+](=O)[O-])c1 | -23% | u | i | u | -40% | -25
CCOC(=O)C1CCCN(C(=O)c2nn(-c3ccc(C)cc3)c(=O)n(C)c2=O)C1 (configuration not stated) | 10% | x | i | 6% | 8% | x
O=C(OCCF)N1CCN(/[N+]([O-])=N/Oc2ccc([N+](=O)[O-])cc2[N+](=O)[O-])CC1 | x | x | x | 8.9µM* | 20µM* | x
Cc1cc(SCC(N)=O)nc(SCC(=O)c2ccccc2)n1 | 2% | 0 | u | 8% | -18% | 20
CC(C)c1ccc(C(=O)N2CCCCC2c2cc(C(=O)Nc3ccncc3)no2)cc1 (configuration not stated) | -17% | -3 | i | 4% | -12% | 1
CCOC(=O)c1c(C(F)(F)C(F)(F)C(F)(F)C(F)(F)F)n[nH]c1C | -14% | 16 | i | u | 13µM* | 2
COc1ccccc1CN1CCOc2ccc(CN3CCCCC3CO)cc2C1 (configuration not stated) | x | x | i | x | x | x
Cc1nnc(NC(=O)c2nc(S(=O)(=O)Cc3ccccc3C)ncc2Cl)s1 | u | -25 | u | u | -104% | -25
COc1ccc(OC)c2nc3c(C(=O)NCCN(C)C)cccc3nc12 | u | u | u | u | -42% | u
CCc1cccc(NC(=O)Cn2nc(-c3cc(C)ccc3C)ccc2=O)c1 | -20% | x | i | u | -48% | x
O=C(Nc1cccc(-c2nn[nH]n2)c1)c1ccc(Br)s1 | -2% | -69* | i | u | -34% | u
COc1ccc(CCNc2nc(C)nc3c2oc2ccccc23)cc1OC | u | u | i | -9% | -24% | u
Cc1ccc(N(CC(O)Cn2c3ccccc3c3ccccc32)S(C)(=O)=O)cc1 (configuration not stated) | -6% | 4 | i | u | -52% | 0
Cc1ccc2c(c1)c(=O)c1ccccc1n2CCCC(=O)Nc1ccc(Cl)c(Cl)c1 | 2% | x | i | u | -3% | x
Cc1ccc(Sc2nnc(Cc3ccccc3)c3ccccc23)cc1 | u | 2 | i | 14µM* | 18µM* | -2
CCN1CCN(Cc2ccc(NC(=O)c3cc(NC(=O)c4ccno4)cc(OC)c3)cc2C(F)(F)F)CC1 | u | -7 | u | u | -50% | -8
C=CCOC(=O)C1=C(C)NC(SCC)=C(C#N)C1c1ccc(Cl)cc1 (configuration not stated) | 16µM* | 12 | u | 13µM* | -86% | 21
CCn1c(C(=O)NCc2ccccc2Br)cc2oc3ccccc3c21 | 57% | x | i | 41% | 13µM* | x
O=C(O)c1ccc(-c2c[nH]c3ncc(-c4ccccc4)cc23)cc1C1CCCC1 | 4% | x | x | x | x | x
COc1ccc(CNC(=O)CSCc2nc(-c3ccccc3C)oc2C)cc1 | x | x | x | u | 4% | x
CCOc1ccc(CCNc2ccc3nnc(-c4ccccc4)n3n2)cc1OCC | -7% | u | u | -6% | -12% | -72*
CCCC(c1nnnn1Cc1ccc2c(c1)OCO2)N1CCC(C(N)=O)CC1 (configuration not stated) | -4% | 0 | i | -2% | 20µM* | 29
Cc1cnc(-n2ncc(C(=O)N(C)Cc3cccc4ncccc34)c2C(C)C)nc1-c1ccc(F)cc1 | x | x | i | x | x | x
C=Cc1ccc(CN2C(=O)N(c3ccc(C)c(C)c3)S(=O)(=O)c3ccccc32)cc1 | 1% | x | i | u | -3% | x
SMILES | ATXN2 expr inh | CtBP-E1A blk | ATXN viability | TGFb SMAD3 inh | HepG2 viability | Six1-Eya2 inh
Cc1ccc(SC/C(O)=C(\C#N)c2nc3ccccc3s2)cc1 | 16% | -1 | i | 25µM* | -23% | 2
Cc1ccccc1CNC(=O)C1CCCN(c2nnc(C)c3c(C)n(-c4ccccc4)nc23)C1 (configuration not stated) | 20µM* | -23 | 32µM* | -6% | -16% | 1
CN(C)c1ccc(/C=C2\C=Cc3ccccc32)c(Cl)c1 | x | x | x | -13% | -24% | x
CC(=O)O[C@H]1C[C@@H]2CC[C@H]3[C@H]4C[C@H]([N+]5(C)CCCCC5)[C@@H](OC(C)=O)[C@@]4(C)CC[C@@H]3[C@@]2(C)C[C@H]1[N+]1(C)CCCCC1 | 2% | x | x | x | x | x
N#CC(=C1C=CC(=NO)C(Cl)=C1)c1ccccc1 | 0% | -1 | i | 11µM* | -62% | -3
CSc1ccc(CCNC(=O)c2cc3n(n2)CCCN(Cc2ccc(C)cc2)C3=O)cc1 | 2% | x | i | 8% | -11% | x
C/C(=N\Nc1ccc(Cl)c(C(=O)O)c1)c1ccccn1 | -14% | -18 | 25µM* | 12% | -2% | -15
CCCCOCCCNC(=O)C[C@@H]1C[C@@]2(C(=O)OCC)CCCC=C2N(Cc2cccc3ccccc23)C1=O | u | -1 | 35µM* | x | x | -13
